Results from PubChem BioAssay.
Several values for one entry are separate records, joined by “and”; a condition that tells them apart may be missing. Identical values can stand only once. Some compounds were tested as several samples or in several runs, with calls that do not always agree. Activity calls are given as the source filed them. Unless noted, how the calls were made is not given here.

Experiments:
[1] = HepG2 liver cancer cell viability effects, profiling panel, resazurin fluorescence, 24 h, PK04 Diversity Set (AID 1172); details: higher = more signal; further: test concentration not given here
[2] = basal S. cerevisiae growth modulation, no modifier, primary screen, OD600, strain BY4716, 24 h, basal condition (AID 1173); details: OD600, 24 h, higher = more signal, called active from +8 up or from −8 down
[3] = MM1S myeloma cell viability, profiling panel, resazurin fluorescence, basal, 24 h, PK04 Diversity Set (AID 1174); details: higher = more signal, called active from +8 up or from −8 down;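 further: MM1S multiple myeloma cell line; test concentration not given here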
[4] = molecular target: Dihydroorotate dehydrogenase (quinone), mitochondrial (Plasmodium falciparum (isolate 3D7)) (UniProt Q08210); test: PfDHODH enzyme inhibitors, primary screen, biochemical, C-terminal His tag, absorbance 600 nm (AID 1175); details: DCIP absorbance 600 nm, higher = more signal, called active from +8 up or from −8 down;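 further: recombinant parasite enzyme with a five histidine tag at its C terminus; test concentration not given here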
Dihydroorotate dehydrogenase (quinone), mitochondrial (Plasmodium falciparum (isolate 3D7)), sequence (Q08210 whole entry, looked up): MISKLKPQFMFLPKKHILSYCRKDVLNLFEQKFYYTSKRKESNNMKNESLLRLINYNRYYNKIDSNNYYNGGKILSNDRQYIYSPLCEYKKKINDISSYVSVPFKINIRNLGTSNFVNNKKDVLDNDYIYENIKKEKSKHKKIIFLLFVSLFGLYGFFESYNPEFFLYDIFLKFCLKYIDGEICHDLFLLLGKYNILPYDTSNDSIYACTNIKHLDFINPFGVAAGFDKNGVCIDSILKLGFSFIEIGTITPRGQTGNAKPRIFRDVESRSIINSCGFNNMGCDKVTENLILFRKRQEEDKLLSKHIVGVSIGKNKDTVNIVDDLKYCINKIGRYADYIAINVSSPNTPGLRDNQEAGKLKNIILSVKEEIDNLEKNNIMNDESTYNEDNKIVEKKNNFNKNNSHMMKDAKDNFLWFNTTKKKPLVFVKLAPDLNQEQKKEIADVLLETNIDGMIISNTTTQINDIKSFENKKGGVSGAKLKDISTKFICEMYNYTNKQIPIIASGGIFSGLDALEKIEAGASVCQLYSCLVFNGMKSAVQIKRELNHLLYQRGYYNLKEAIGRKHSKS

[5] = P. aeruginosa biofilm formation inhibitors, primary screen, strain PAO1, LB-PBS medium, absorbance 600 nm (AID 1176); further: test concentration not given here; details: P. aeruginosa PAO1 growth/biofilm, A600, 12 h; higher = more signal
[6] = S. cerevisiae RM11-1a growth modifiers, primary screen, strain RM11-1a, OD600, basal, 24 h (AID 1177); details: OD600, 24 h, higher = more signal, called active from +8 up or from −8 down;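 further: cultures grown under basal conditions with no added stressor; test concentration not given here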
[7] = E. coli acrAB mutant growth effects, primary screen, E. coli filamentation inducers, strain DRC39, OD650, 24 h (AID 1178); details: higher = more signal, called active from +8 up or from −8 down;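 further: growth measured as culture turbidity by optical density at 650 nm; test concentration not given here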
[8] = E. coli acrAB mutant growth effects, primary screen, E. coli filamentation inducers, strain DRC39, OD650, 48 h (AID 1179);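 further: screen aims at cell division blockers that make cells filament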; details: E. coli DRC39 delta-acrAB growth, higher = more signal, called active from +8 up or from −8 down
[9] = RPMI8226 myeloma cell viability, profiling panel, resazurin fluorescence, basal, 24 h, PK04 Diversity Set (AID 1180); details: higher = more signal;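 further: RPMI8826 multiple myeloma cell line at 5000 cells per well; test concentration not given here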
[10] = molecular target: E3 ubiquitin-protein ligase XIAP (Homo sapiens) (UniProt P98170); test: XIAP binders, primary screen, biophysical, small-molecule microarray, fluorescence 635 nm (AID 1181); details: small-molecule microarray binding, higher = more signal;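 further: score merges 667 nm emission and signal to noise over triplicate slides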
E3 ubiquitin-protein ligase XIAP (Homo sapiens), sequence (P98170 whole entry, looked up): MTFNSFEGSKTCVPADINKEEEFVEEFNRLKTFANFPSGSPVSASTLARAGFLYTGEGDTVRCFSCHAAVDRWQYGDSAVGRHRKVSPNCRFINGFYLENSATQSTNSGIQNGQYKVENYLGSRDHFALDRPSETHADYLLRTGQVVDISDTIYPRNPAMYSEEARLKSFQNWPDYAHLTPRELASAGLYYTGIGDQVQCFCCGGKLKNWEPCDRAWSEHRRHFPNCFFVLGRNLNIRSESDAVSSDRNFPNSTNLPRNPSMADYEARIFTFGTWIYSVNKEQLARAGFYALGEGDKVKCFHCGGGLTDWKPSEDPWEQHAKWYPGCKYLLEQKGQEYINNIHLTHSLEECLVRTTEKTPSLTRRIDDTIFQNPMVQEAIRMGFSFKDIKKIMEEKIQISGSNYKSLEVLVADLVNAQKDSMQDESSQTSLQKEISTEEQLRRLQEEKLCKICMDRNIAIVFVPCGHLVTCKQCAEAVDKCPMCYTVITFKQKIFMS

COC(=O)C1=C(C)N(Cc2ccccc2)C2=C3C(=O)CCC[C@@H]3[C@@](O)(C(=O)OC)C(=O)N2[C@@H]1c1ccccc1
z-score [1]: 0.444 and 0.105 | z-score [2]: -2.18 (inactive) and -2.94 (inactive) | z-score [3]: 0.478 (inactive) and 0.111 (inactive) | composite z-score [4]: -0.13 (inactive) and -0.103 (inactive) | z-score [5]: -0.847 (inactive) | z-score [6]: -0.387 (inactive) and -0.728 (inactive) | z-score [7]: 0.875 (inactive) and 0.548 (inactive) | z-score [8]: 0.37 (inactive) and 0.0908 (inactive) | z-score [9]: 0.74 and 0.619 | composite z-score [10]: -0.0601 and -0.0118

COC(=O)C1=C(C)N(Cc2ccccc2)[C@]23O[C@](C(=O)OC)(C(=O)N2[C@@H]1c1ccccc1)[C@@H](c1ccccc1)[C@@H]3C(=O)c1ccccc1
z-score [1]: 1.07 and 0.475 | z-score [2]: -1.84 (inactive) and -0.926 (inactive) | z-score [3]: 0.876 (inactive) and 0.459 (inactive) | composite z-score [4]: 0.78 (inactive) and 0.324 (inactive) | z-score [5]: -0.0933 (inactive) | z-score [6]: -1.37 (inactive) and -0.224 (inactive) | z-score [7]: -0.603 (inactive) and 0.788 (inactive) | z-score [8]: -0.263 (inactive) and 0.547 (inactive) | z-score [9]: 0.56 and 0.48 | composite z-score [10]: -0.209 and 0.0264

Cc1cc2c(nc1C)CCCN2CC(O)CN1CCCc2nc(-c3ccc(Br)cc3)ccc21 (stereo not given)
z-score [1]: -0.366 and -0.367 | z-score [2]: -7.09 (inactive) and -1.64 (inactive) | z-score [3]: -0.959 (inactive) and -0.771 (inactive) | composite z-score [4]: 1.95 (inactive) and 1.18 (inactive) | z-score [5]: -0.257 (inactive) and -0.0569 (inactive) | z-score [6]: 1.37 (inactive) and 0.795 (inactive) | z-score [7]: -0.342 (inactive) and 0.458 (inactive) | z-score [8]: -0.752 (inactive) and 0.0169 (inactive) | z-score [9]: 0.0199 and -0.821 | composite z-score [10]: 1.1 and 1.9

C=CCN(C(=O)C(c1cccs1)N(C(=O)/C=C\C(=O)O)C(C)(C)CO)c1ccc(OC)cc1 (stereo not given)
z-score [1]: 0.916 and 0.892 | z-score [2]: -2.66 (inactive) and -1.93 (inactive) | z-score [3]: 1.41 (inactive) and 0.788 (inactive) | composite z-score [4]: -1.46 (inactive) and -1.61 (inactive) | z-score [5]: 0.659 (inactive) | z-score [6]: -4.37 (inactive) and -2.5 (inactive) | z-score [7]: 1.81 (inactive) and 1.92 (inactive) | z-score [8]: 2.23 (inactive) and 2.15 (inactive) | z-score [9]: 0.402 and 0.207 | composite z-score [10]: -0.102 and 0.214

CC(C)[Si]1(C(C)C)OCc2cc(CCCc3cc4c(c(CCc5ccccc5)n3)[Si](C(C)C)(C(C)C)OC4)nc(CCc3ccccc3)c21
z-score [1]: 0.926 and -0.531 | z-score [2]: -15.4 (active) and 0.852 (inactive) | z-score [3]: -0.78 (inactive) and -0.186 (inactive) | composite z-score [4]: -0.351 (inactive) and 0.681 (inactive) | z-score [5]: 0.35 (inactive) | z-score [6]: -0.656 (inactive) and 0.13 (inactive) | z-score [7]: 1.87 (inactive) and -0.184 (inactive) | z-score [8]: 1.19 (inactive) and -0.0698 (inactive) | z-score [9]: 0.583 and -1.16 | composite z-score [10]: -0.0095 and -0.111

CCCNC(=O)OC[C@H]1O[C@H](CCON=C(C)CCC(=O)OC[C@H]2O[C@H](C#Cc3ccccc3)C=C[C@@H]2Oc2ccc(C)cc2)C=C[C@@H]1Oc1ccc(OC)cc1
z-score [1]: 0.462 | z-score [2]: 0.889 (inactive) | z-score [3]: -0.0269 (inactive) | composite z-score [4]: -0.754 (inactive) | z-score [5]: -0.066 (inactive) | z-score [6]: 0.432 (inactive) | z-score [7]: 0.715 (inactive) | z-score [8]: 0.565 (inactive) | z-score [9]: 0.75 | composite z-score [10]: 0.0408

Cc1cc2c(nc1C)CCCN2CC(C)ON=C[C@@H](C)[C@H](OCc1ccccc1)C(C)C (stereo not given in full)
z-score [1]: -0.524 | z-score [2]: -0.0028 (inactive) | z-score [3]: -0.567 (inactive) | composite z-score [4]: 0.103 (inactive) | z-score [5]: -0.172 (inactive) | z-score [6]: 0.776 (inactive) | z-score [7]: -0.0901 (inactive) | z-score [8]: -0.549 (inactive) | z-score [9]: -0.394 | composite z-score [10]: 0.0546

C=CCN(C(=O)C(c1cccs1)N(CCOCCO)C(=O)/C=C\C(=O)O)C(C)(C)C (stereo not given)
z-score [1]: -0.403 and -0.304 | z-score [2]: -0.655 (inactive) and -0.25 (inactive) | z-score [3]: -0.102 (inactive) and 0.0032 (inactive) | composite z-score [4]: -2.84 (inactive) and -0.333 (inactive) | z-score [5]: -0.497 (inactive) | z-score [6]: 0.432 (inactive) and 0.467 (inactive) | z-score [7]: 1.15 (inactive) and 1.46 (inactive) | z-score [8]: 1.61 (inactive) and 1.68 (inactive) | z-score [9]: -0.0043 and -0.146 | composite z-score [10]: 0.0428 and 0.704

CC(CO)N1C(=O)[C@@H]2C3C(=O)OCCC=C[C@H]3OC23C=CCN(c2ccc4ccccc4c2)C(=O)[C@@H]13 (stereo not given in full)
z-score [1]: -0.406 and 0.0336 | z-score [2]: 0.425 (inactive) and -0.0343 (inactive) | z-score [3]: -0.832 (inactive) and -0.602 (inactive) | composite z-score [4]: -5.1 (inactive) and -0.281 (inactive) | z-score [5]: -0.0837 (inactive) and -0.649 (inactive) | z-score [6]: 1.44 (inactive) and -0.636 (inactive) | z-score [7]: -0.881 (inactive) and -0.593 (inactive) | z-score [8]: -0.987 (inactive) and -0.714 (inactive) | z-score [9]: -0.406 and -0.233 | composite z-score [10]: 0.172 and 0.232
